This is a sample that favours compounds with a hit; in the whole collection about 1.8% have one here.
PHOSPHO1 inh: inhibitors of human PHOSPHO1 phosphatase; Q8TCT1; recombinant PHOSPHO1, absorbance phosphatase assay; inhibition, % at 13.3 µM; hit rate 1.1% among 290,000; in the data active means inhibition above about 60%
Target sequence (Q8TCT1 whole entry, looked up): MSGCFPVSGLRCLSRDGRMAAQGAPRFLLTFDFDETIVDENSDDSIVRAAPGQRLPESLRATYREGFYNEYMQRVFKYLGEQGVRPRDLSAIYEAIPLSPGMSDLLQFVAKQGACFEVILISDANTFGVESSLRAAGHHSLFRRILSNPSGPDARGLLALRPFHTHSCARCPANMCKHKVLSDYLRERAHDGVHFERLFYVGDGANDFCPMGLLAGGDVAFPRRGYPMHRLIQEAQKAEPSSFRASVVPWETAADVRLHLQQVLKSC
pCIP destab: lowers stability of the mouse p/CIP coactivator protein. Q05BA5. F442A p/CIP-EGFP cells, EGFP fluorescence, 16 h. decrease of EGFP signal, % at 10 µM. hit rate 0.01% among 290,000. AID 1984;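 active means EGFP signal decrease of at least 30% at 10 µM or well 3 SD below plate mean, unless failing retest; inactive means the rest, including hits failing retest or dose response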
UBC9 SUMO inh: blocks human SUMOylation mediated by UBC9. P63279. HTRF SUMOylation assay, SAE1/SAE2 + UBC9, in vitro. inhibition, % at 35 µM. hit rate 0.36% among 290,000. AID 2006; in the data active means inhibition above about 50%, passing the limit was not always enough
Target sequence (P63279 whole entry, looked up): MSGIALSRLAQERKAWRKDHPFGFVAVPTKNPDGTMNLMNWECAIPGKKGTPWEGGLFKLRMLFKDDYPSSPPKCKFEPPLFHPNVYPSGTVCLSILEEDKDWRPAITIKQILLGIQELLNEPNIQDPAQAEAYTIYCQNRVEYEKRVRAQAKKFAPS
NadD inh: inhibitors of Staphylococcus aureus NadD. purified NadD enzyme, colorimetric absorbance read-out. inhibition, % at 20 µM. hit rate 0.78% among 360,000; in the data active means inhibition above about 26%
Hits are given with their value; 0 = inactive; - = no result shown.

SMILES | PHOSPHO1 inh | pCIP destab | UBC9 SUMO inh | NadD inh
Cc1ccc(S(=O)(=O)N2C[C@H]3C(=O)C[C@@H](c4ccccc4)N(S(=O)(=O)c4ccc(C)cc4)[C@H]3C[C@H]2c2cccc(C)c2)cc1 | - | - | - | 0
Cc1cc(C(=O)N/N=C/c2ccc(-c3ccc(C)c(Cl)c3)o2)n[nH]1 | 0 | 0 | 58 | 0
CCOC(=O)CSc1nc2ccc(N3CCOCC3)cc2c(=O)n1Cc1ccccc1 | 60.3 | 0 | 0 | 0
O=C(NC1CCCCC1)c1cccc(N2C(=O)CCC2=O)c1 | - | - | - | 0
CSc1ncnc2c1ccn2CC(=O)Nc1ccc(C)c(C)c1 | - | - | - | 0
O=C(CC(c1ccccc1)c1ccco1)N1CCCCC1 (centres undefined) | 60.0 | 0 | 0 | 0
[O-][N+]1=c2ccc(Nc3ccccc3)cc2=NC12CCCCC2 | 0 | 0 | 79.2 | 0
O=S1(=O)N[C@@H](Cc2ccccc2)COc2cc(N3CCC[C@H]3CO)ccc21 | - | - | - | 0
O=C(COC(=O)c1cc(-c2cccs2)nc2ccccc12)NCc1ccco1 | 0 | 0 | 0 | 52.4
O=C(NN=C1CCCC1)c1[nH]c2ccc(Br)cc2c1-c1ccccc1 | 0 | 0 | 0 | -
O=C(CSc1nnnn1C1CCCCC1)Nc1ccc(F)cc1 | 0 | 0 | 0 | 0
Cc1ccc(-n2c(Cn3nc(C(F)F)cc3C(F)F)n[nH]c2=S)cc1 | 100 | 0 | 0 | 0
Cc1nnc(NC(=O)CCN2C(=O)/C(=C\c3ccccc3)SC2=S)s1 | 0 | 0 | 0 | 0
N#CCCn1c(SCC(=O)NCc2ccco2)nc2ccccc21 | 0 | 0 | 0 | 0
O=C(COc1ccc(NS(=O)(=O)c2ccc(F)cc2)cc1)N1CCOCC1 | 0 | 0 | 0 | 0
c1cncc(-c2nc3ccccc3s2)c1 | 0 | 0 | 0 | 0
COc1ccnc(Oc2ccc(Cl)cc2)c1C#N | 0 | 0 | 0 | 0
CCOC(=O)C1(CCC(C)C)CC(CSc2nc3ccccc3[nH]2)OC1=O (centres undefined) | 71 | 0 | 0 | 0
COCOCCn1cc(CN2CCS(=O)(=O)N(Cc3ccc(-c4ccc(F)cc4)cc3)C(CC(C)C)C2=O)nn1 (centres undefined) | - | - | - | 0
Cc1ccccc1C(=O)c1cccn1CC(=O)NC1CCCC(C)C1C (centres undefined) | 0 | 0 | 0 | 0
COc1ccccc1NC(=S)NNC(=O)c1nn(C)c(C)c1Cl | 79 | 0 | 0 | 0
O=C1NC[C@H](CCCCN2CCN(Cc3ccccc3)C(=O)C2=O)N(CCc2ccccc2)C1=O | - | - | - | 0
COc1ccc(OCCSc2nnc3sc4ccccc4n23)cc1 | 77 | 0 | 0 | 0
Nn1cnnc1N/N=C\c1ccc(-c2ccccc2[N+](=O)[O-])o1 | 0 | 0 | 98 | 0
CCOC(=O)c1ccc(NC2=CC(=O)C(=O)c3ccccc32)cc1 | 0 | 0 | 0 | 47
SMILES | PHOSPHO1 inh | pCIP destab | UBC9 SUMO inh | NadD inh
CCOc1ccc(NC(=S)N2CCCC2)cc1 | 0 | 0 | 0 | 0
COc1ccccc1N1C(=O)C(Cl)=C(Nc2ccccc2O)C1=O | 0 | 0 | 0 | 0
Cc1cccc(N=C2NN=C(c3ccc4c(c3)OCCO4)CS2)c1 | 0 | 0 | 0 | 0
Cc1nn(C(C)C(=O)NNC(=S)Nc2ccc(F)cc2)c(C)c1[N+](=O)[O-] (centres undefined) | 71.5 | 0 | 0 | 0
COc1ccc(C2CC(=O)C=C(NCc3ccc4c(c3)OCO4)C2)cc1 (centres undefined) | 60.8 | 0 | 0 | 0
COc1ccc(N=Nc2ccc(O)c3ncccc23)cc1 | 0 | 0 | 0 | 40.3
CCOC(=O)C1CCN(S(=O)(=O)c2cccc(-c3cn4ccccc4n3)c2)CC1 | 84 | 0 | 0 | 0
Cc1ccc(-c2csc3n[nH]c(=S)n23)cc1 | 94.9 | 0 | 0 | 0
COc1cc(CNC(C)C)ccc1OCC(=O)Nc1cccc2ccccc12 | 61 | 0 | 0 | 0
COc1cc(OC)c(/C=N/NC(=O)c2ccc(NC(C)=O)cc2)cc1Br | 0 | 0 | 50 | 0
CCc1ccc(S(=O)(=O)/N=C2/C=C(Sc3ncn[nH]3)C(=O)c3ccccc32)cc1 | 0 | 0 | 92.1 | 70.6
O=C(Nc1nnc(-c2ccccc2)o1)c1nc2ccccc2s1 | 0 | 0 | 73.9 | 0
CN(C)S(=O)(=O)c1cccc(-c2nnc(SCc3cc(Cl)cc4c3OCOC4)n2N)c1 | 99.4 | 0 | 0 | 0
COc1ncnc2c1NC1=C(S2)C(=NCCC(=O)O)CC(C)(C)C1 | 0 | 0 | 0 | 0
CCn1nc(C(=O)OCC(=O)NCCN2C(=O)CSC2=O)c2ccccc2c1=O | 72 | 0 | 0 | 0
Cn1c(=O)[nH]c(=O)c2c1nc(N1CCCCC1)n2C/C=N/Nc1ccc(C(=O)O)cc1 | 64.5 | 0 | 0 | 0
CCCn1c(SCC(=O)c2ccc(CC)cc2)n[nH]c1=O | 82 | 0 | 0 | 0
CC(=O)c1c(C)n(CC(=O)NCc2ccco2)c2ccccc12 | 68.6 | 0 | 0 | 0
CCC1OC(C(C)C)Cc2[nH][nH]c(=O)c21 (centres undefined) | - | - | - | 0
NC(=O)CC(NC(=O)Cc1cccc2ccccc12)c1ccc(NCCc2ccccc2F)c([N+](=O)[O-])c1 (centres undefined) | 0 | 0 | 50 | 0
Cc1cc(C(=O)N/N=C/c2ccc(-c3ccccc3Cl)o2)n[nH]1 | 0 | 0 | 0 | 0
Cc1cccc(N2CCN(C(=O)CCS(=O)(=O)c3ccc4c(c3)oc(=O)n4C)CC2)c1C | 0 | 0 | 0 | 0
CN(CCO)c1nc(N)c2c(N)nc3c(c2c1C#N)CC(=O)N3C1CCCC1 | 0 | 0 | 100.6 | -
CCNC(=O)C1CCCN(C(=O)c2cc(OC)c(OC)c(OC)c2)CC1 (centres undefined) | - | - | - | 0
O=C(N/N=C/c1cccc(OCc2ccccc2)c1)c1cccs1 | 0 | 0 | 0 | 0
SMILES | PHOSPHO1 inh | pCIP destab | UBC9 SUMO inh | NadD inh
Cc1nc(COC(=O)c2ccc(S(=O)(=O)N3CCCC3)cc2)cs1 | 80.8 | 0 | 0 | 0
CCOc1ccc(C(=O)N[C@H](C(=O)N2CCN(c3ncccn3)CC2)C(C)C)cc1 | - | - | - | 0
CCc1cc(C(=O)NNC(=S)NCc2ccccc2)cs1 | 91.4 | 0 | 0 | 0
C[C@](N)(Cc1ccc(O)c(O)c1)C(=O)O | 0 | 0 | 90 | 0
O=C1/C(=C/C=C/c2ccco2)SC(=S)N1c1ccc(O)cc1 | 0 | 0 | 64.4 | 0
CC(C)C[C@H]1CN([C@@H](Cc2ccc(O)cc2)CN2CCC[C@@H]2CN2C(=S)NC[C@@H]2Cc2ccccc2)C(=S)N1CC1CCCCCC1 | - | - | - | 0
O=C(C1CCN(S(=O)(=O)c2cccc3nsnc23)CC1)N1CCCc2ccccc21 | 60.5 | 0 | 0 | 0
COc1cccc2c(=O)c(SC(F)(F)C(F)C(F)(F)F)c(C)[nH]c12 (centres undefined) | 0 | 0 | 0 | 0
C[C@@H]1CN([C@H](C)CO)C(=O)CCCn2nncc2CO[C@H]1CN(C)Cc1cccc(C(F)(F)F)c1 | - | - | - | 0
Cc1cccc(Nc2nc(-c3ccncc3)cs2)c1 | 0 | 0 | 0 | 0
COC(=O)c1[nH]c2ccccc2c1NC(=O)C(C)N1CCOCC1 (centres undefined) | 0 | 0 | 0 | 0
